The nature of assay [1]: antimalarial activity against Dd2 strain (AID 2302;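 active = growth inhibition above 50% at the single 2 µM test dose, taken to imply half-maximal potency below 2 µM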;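 also: 0% = DMSO untreated growth and 100% = chloroquine plus artemisinin killed control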). The settings on record: P. falciparum Dd2 in RBCs, LDH growth readout, 72 h; at 2 µM; stronger effect = higher value.
Assay [2] is described as follows: human hepatoma cell viability loss – ATP luminescence, cytotoxicity control for P. falciparum antimalarial project, primary screen (AID 2303;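 active = inhibition above 50%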;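 also: 0% = DMSO wells and 100% = digitonin-killed cells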). The settings on record: HepG2 viability, 24-48 h, at 10 µM, stronger effect = higher value.
In assay [3] the target is L-lactate dehydrogenase (Plasmodium falciparum (isolate CDC / Honduras)) (UniProt Q27743). The assay is described as follows: PfLDH activity inhibition – cell lysate, 3D7 strain, counter-screen for P. falciparum growth inhibition project (AID 2304).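 Also: 0% = vehicle and 100% = reference inhibitor.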 The settings on record: P. falciparum 3D7 crude extract, LDH APAD/NBT absorbance; at 2 µM; stronger effect = higher value. Background: The purpose of a counterscreen is to sort out artefacts and off-target activity.

A short description of assay [4]: inhibition of 3D7 malaria parasite growth – strain 3D7 (AID 2306).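 Also: 0% = DMSO wells and 100% = chloroquine plus artemisinin control wells.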 The settings on record: P. falciparum 3D7 erythrocytic growth, LDH absorbance, 72 h; at 2 µM; stronger effect = higher value.
The target in assay [5] is Calcium-dependent protein kinase 1 (Plasmodium falciparum (isolate 3D7)) (UniProt P62344). The assay is described as follows: PfCDPK1 kinase inhibitors, biochemical, TCAMS library (AID 1159585; cut-off not given, nearly all actives have IC50 up to about 0.98 µM;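 also: inhibitors leave more ATP so luminescence rises with inhibition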). The settings on record: recombinant PfCDPK1, Kinase-Glo ATP depletion luminescence. In general terms: Kinase-Glo reads ATP consumption through a luciferase reaction.
Assay [6] addresses Plasmodium falciparum protein kinase 6 (PK6, PF3D7_1337100) (UniProt Q8IDW1). The assay is described as follows: PfPK6 kinase inhibitors, biochemical, TCAMS library (AID 1159586). The settings on record: recombinant PfPK6, Kinase-Glo ATP depletion luminescence.
Assay [7] deals with Protein kinase 7 (PK7), Plasmodium falciparum 3D7 (PF3D7_0213400) (UniProt Q7YTF7). The assay is described as follows: inhibition of Plasmodium PK7 catalytic activity – biochemical, TCAMS antimalarial set, Kinase-Glo luminescence (AID 1159587). The settings on record: recombinant PfPK7, Kinase-Glo ATP depletion luminescence.
Assay [8] deals with Calcium-dependent protein kinase 4 (Plasmodium falciparum (isolate 3D7)) (UniProt Q8IBS5). The assay is described as follows: PfCDPK4 kinase inhibitors, biochemical, TCAMS library (AID 1159588; cut-off not given, nearly all actives have IC50 up to about 0.91 µM). The settings on record: recombinant PfCDPK4, Kinase-Glo ATP depletion luminescence.

Values without a mark were called inactive. For some of these results: Potency and affinity values are given separately. Calls of active or inactive are those of the source. Unless noted, no rule for the calls is given here.

Calcium-dependent protein kinase 4 (Plasmodium falciparum (isolate 3D7)), sequence (Q8IBS5 whole entry, looked up): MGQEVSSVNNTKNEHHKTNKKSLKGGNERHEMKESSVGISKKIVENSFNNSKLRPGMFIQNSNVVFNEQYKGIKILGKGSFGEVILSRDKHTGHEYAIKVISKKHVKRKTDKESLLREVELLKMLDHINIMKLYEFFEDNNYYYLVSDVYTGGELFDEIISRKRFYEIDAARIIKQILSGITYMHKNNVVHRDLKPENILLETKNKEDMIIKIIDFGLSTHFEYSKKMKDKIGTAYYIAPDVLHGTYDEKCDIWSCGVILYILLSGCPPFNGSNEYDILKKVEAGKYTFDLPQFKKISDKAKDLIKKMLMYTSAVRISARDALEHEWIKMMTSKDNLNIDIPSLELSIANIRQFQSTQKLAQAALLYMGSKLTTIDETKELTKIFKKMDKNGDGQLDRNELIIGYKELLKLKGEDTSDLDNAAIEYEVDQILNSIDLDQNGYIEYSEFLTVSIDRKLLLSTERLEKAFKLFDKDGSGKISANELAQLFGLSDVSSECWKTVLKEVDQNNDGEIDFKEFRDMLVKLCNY
Calcium-dependent protein kinase 1 (Plasmodium falciparum (isolate 3D7)), sequence (P62344 whole entry, looked up): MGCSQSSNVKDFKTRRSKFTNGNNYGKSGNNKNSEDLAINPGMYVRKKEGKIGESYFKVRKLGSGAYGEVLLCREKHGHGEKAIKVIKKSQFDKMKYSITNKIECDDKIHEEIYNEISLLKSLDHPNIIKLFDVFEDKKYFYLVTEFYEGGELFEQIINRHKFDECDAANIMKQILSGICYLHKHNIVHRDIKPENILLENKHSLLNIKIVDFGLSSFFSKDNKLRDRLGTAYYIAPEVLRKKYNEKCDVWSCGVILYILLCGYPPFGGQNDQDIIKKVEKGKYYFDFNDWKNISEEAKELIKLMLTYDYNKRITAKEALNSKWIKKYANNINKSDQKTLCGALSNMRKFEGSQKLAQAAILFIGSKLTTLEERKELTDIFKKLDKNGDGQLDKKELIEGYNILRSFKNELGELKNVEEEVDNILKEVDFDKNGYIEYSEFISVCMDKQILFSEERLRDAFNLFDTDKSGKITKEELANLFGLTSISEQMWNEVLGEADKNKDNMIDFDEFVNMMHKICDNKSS
Plasmodium falciparum protein kinase 6 (PK6, PF3D7_1337100), sequence (Q8IDW1 1-305): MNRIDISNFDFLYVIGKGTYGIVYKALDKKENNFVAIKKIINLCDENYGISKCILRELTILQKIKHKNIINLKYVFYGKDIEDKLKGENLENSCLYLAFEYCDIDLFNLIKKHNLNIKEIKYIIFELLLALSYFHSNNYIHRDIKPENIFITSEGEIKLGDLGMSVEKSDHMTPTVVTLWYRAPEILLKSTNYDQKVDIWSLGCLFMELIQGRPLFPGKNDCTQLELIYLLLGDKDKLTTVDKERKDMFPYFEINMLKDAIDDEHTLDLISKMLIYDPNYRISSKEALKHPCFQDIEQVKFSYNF
L-lactate dehydrogenase (Plasmodium falciparum (isolate CDC / Honduras)), sequence (Q27743 whole entry, looked up): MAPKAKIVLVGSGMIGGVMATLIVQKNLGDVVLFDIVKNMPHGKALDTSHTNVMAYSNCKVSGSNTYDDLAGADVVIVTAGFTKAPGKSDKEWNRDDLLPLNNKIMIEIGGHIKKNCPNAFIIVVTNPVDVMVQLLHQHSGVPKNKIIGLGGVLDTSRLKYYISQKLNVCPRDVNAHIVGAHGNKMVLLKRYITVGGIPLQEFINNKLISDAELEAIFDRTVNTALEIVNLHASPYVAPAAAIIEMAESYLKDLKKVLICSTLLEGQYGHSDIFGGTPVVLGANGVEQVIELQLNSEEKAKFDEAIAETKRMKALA
Protein kinase 7 (PK7), Plasmodium falciparum 3D7 (PF3D7_0213400), sequence (Q7YTF7 1-343): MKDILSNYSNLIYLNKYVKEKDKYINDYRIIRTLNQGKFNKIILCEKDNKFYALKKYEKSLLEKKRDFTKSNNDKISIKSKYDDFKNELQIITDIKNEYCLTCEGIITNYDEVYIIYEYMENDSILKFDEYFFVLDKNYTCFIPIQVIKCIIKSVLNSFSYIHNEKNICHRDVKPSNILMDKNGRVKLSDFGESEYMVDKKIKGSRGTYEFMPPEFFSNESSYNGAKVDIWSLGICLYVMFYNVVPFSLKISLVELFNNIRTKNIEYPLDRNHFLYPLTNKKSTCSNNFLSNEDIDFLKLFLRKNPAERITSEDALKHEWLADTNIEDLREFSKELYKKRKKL

On to `Cc1cc(NC(=O)Nc2cccc(N(C)C)c2)c2ccccc2n1`, for which the growth inhibition in assay [1] was 95% (active); in assay [4], 97% (active). The inhibition – broadly, the change of the read-out against control, counted positive when it falls – in assay [2] is 0%; in assay [3], 4%. In addition, the result in assay [5], in assay [6], in assay [7] and in assay [8] was inactive.
As to `COc1cccc2c(NN=Cc3ccc(Cl)cc3)ccnc12`, the growth inhibition in assay [1] is 39%; in assay [4] it was 99% (active). In addition, the inhibition in assay [2] was 26%; in assay [3], 5%. The result in assay [5], in assay [6], in assay [7] and in assay [8] was inactive.
Take `Oc1ccc2c(CNCCc3ccccc3)c(O)ccc2c1CNCCc1ccccc1`: the growth inhibition in assay [1] is 100% (active); in assay [4], 99% (active). For the same compound, the inhibition was 24% in assay [2] and -8% in assay [3]. The outcome in assay [5], in assay [6], in assay [7] and in assay [8] was inactive.
As to `CCOc1ccc(-c2nonc2NC(=O)c2ccc(F)cc2)cc1OCC`, the values for the growth inhibition in assay [1] and in assay [4] were 99% (active) and 102% (active), respectively. Moreover, the values for the inhibition in assay [2] and in assay [3] were 36% and 0%, respectively. Moreover, the outcome in assay [5], in assay [6], in assay [7] and in assay [8] was inactive.
Regarding `CC(=O)Oc1ccc(C(=O)Oc2ccccc2C#CC#N)cc1OC(C)=O`, the figures for the growth inhibition in assay [1] and in assay [4] were 61% (active) and 93% (active), respectively. Besides, the inhibition was 23% in assay [2] and -1% in assay [3]. Also, the result in assay [5], in assay [6], in assay [7] and in assay [8] was inactive.
Turning to `CCCC1(NC[C@@H](O)[C@H](Cc2ccccc2)NC(=O)c2cc(NCC)cc(N3CCCCS3(=O)=O)c2)CCCCC1`, the growth inhibition is 98% (active) in assay [1] and 101% (active) in assay [4]. Moreover, the inhibition in assay [2] is 4%; in assay [3], -4%. The result in assay [5], in assay [6], in assay [7] and in assay [8] was inactive.
Turning to `O=C(Nc1cccc(-c2ccc(-c3nc4ccc(F)cc4[nH]3)s2)c1)c1cccnc1`, the growth inhibition in assay [1] is 72% (active); in assay [4], 100% (active). Further, the inhibition was 46% in assay [2] and -5% in assay [3]. In addition, the result in assay [5], in assay [6], in assay [7] and in assay [8] was inactive.
With `c1ccc(-n2cncn2)cc1`, the figures for the growth inhibition in assay [1] and in assay [4] were 96% (active) and 93% (active), respectively. Besides, the values for the inhibition in assay [2] and in assay [3] were 0% and 6%, respectively. Besides, the result in assay [5], in assay [6], in assay [7] and in assay [8] was inactive.
Consider `Cc1cc(NN=Cc2ccccc2Cl)c2ccc(F)cc2n1`, for which the values for the growth inhibition in assay [1] and in assay [4] were 100% (active) and 101% (active), respectively. The inhibition in assay [2] was 6%; in assay [3], -4%. The outcome in assay [5], in assay [6], in assay [7] and in assay [8] was inactive.
Take `CN(C(=O)C1(c2ccc(Cl)cc2)CC1)C1CCN(CCCCCNC(=O)/C=C/c2ccc(Cl)c(Cl)c2)CC1`: the growth inhibition is 0% in assay [1] and 88% (active) in assay [4]. Besides, the inhibition in assay [2] was 91% (active); in assay [3], -2%. Further, the result in assay [5], in assay [6], in assay [7] and in assay [8] was inactive.
In the case of `Oc1ccccc1Nc1nc(NCc2ccco2)c2ccccc2n1`, the growth inhibition in assay [1] is 71% (active); in assay [4], 99% (active). Further, the inhibition in assay [2] was 0%; in assay [3], 3%. Moreover, the result in assay [5], in assay [6], in assay [7] and in assay [8] was inactive.
With `Cc1cc(C2CCN(CCCCNC(=O)c3ccc(NC(=O)c4ccc(Cl)cc4)cc3)CC2)c(C)cc1OCc1ccncc1`, the growth inhibition in assay [1] was 92% (active); in assay [4], 100% (active). Further, the inhibition in assay [2] was 33%; in assay [3] it was 6%. Moreover, the result in assay [5], in assay [6], in assay [7] and in assay [8] was inactive.
With `Cc1ccc(NC(=O)c2ccc(CN3CCCN(CCC(C)C)CC3)cc2)cc1F`, the growth inhibition in assay [1] is 31%; in assay [4], 91% (active). Further, the inhibition was 40% in assay [2] and 1% in assay [3]. In addition, the result in assay [5], in assay [6], in assay [7] and in assay [8] was inactive.
In the case of `COc1cccc(C(=O)NC(c2ccc(Cl)cc2Cl)c2cc(Cl)c3cccnc3c2O)c1` (stereo not given), the growth inhibition in assay [1] is 76% (active); in assay [4], 100% (active). For the same compound, the inhibition in assay [2] is 37%; in assay [3], -8%. Further, the outcome in assay [5], in assay [6], in assay [7] and in assay [8] was inactive.
As to `Cc1cc(N(C)C2CCN(CC3CCCCC3)C2)nc(Nc2ccc(Cl)cc2)n1` (stereo not given), the growth inhibition was 35% in assay [1] and 98% (active) in assay [4]. Also, the inhibition in assay [2] was -3%; in assay [3], -5%. Further, the outcome in assay [5], in assay [6], in assay [7] and in assay [8] was inactive.
Regarding `O=C(NCCN1CCCC1)c1cccc(-c2ccc(-c3nc4ccccc4[nH]3)cc2)c1`, the growth inhibition is 36% in assay [1] and 100% (active) in assay [4]. The inhibition in assay [2] is 20%; in assay [3], 0%. In addition, the result in assay [5], in assay [6], in assay [7] and in assay [8] was inactive.
Turning to `CCc1cc2c3c(N)nc(N)nc3ccc2n1CC`, the results for the growth inhibition in assay [1] and in assay [4] were -2% and 93% (active), respectively. For the same compound, the inhibition is 62% (active) in assay [2] and -1% in assay [3]. Further, the outcome in assay [5], in assay [6], in assay [7] and in assay [8] was inactive.
Turning to `COc1ccc(-n2cc(CNCCCn3ccnc3)c(-c3cccc(F)c3)n2)cc1`, the values for the growth inhibition in assay [1] and in assay [4] were 17% and 98% (active), respectively. Also, the figures for the inhibition in assay [2] and in assay [3] were 21% and 0%, respectively. Further, the outcome in assay [5], in assay [6], in assay [7] and in assay [8] was inactive.
Consider `CCCCCCNc1cc(C)nc(/N=C(\N)Nc2cccc(C(F)(F)F)c2)n1`, for which the growth inhibition in assay [1] and in assay [4] was 100% (active) throughout. Moreover, the inhibition in assay [2] was 44%; in assay [3], -2%. The result in assay [5], in assay [6], in assay [7] and in assay [8] was inactive.
On to `COc1ccc2nc(-c3ccccc3)cc(NCCN(C)C)c2c1`, for which the growth inhibition is 23% in assay [1] and 101% (active) in assay [4]. The inhibition in assay [2] was -1%; in assay [3] it was -3%. The result in assay [5], in assay [6], in assay [7] and in assay [8] was inactive.
